Experimental data reported in PubChem BioAssay AID1851 (National Center for Advancing Translational Sciences (NCATS), 2009).
In all, about 16,000 compounds went through this assay and about 2,600 (16%) were called active. About 20% were inconclusive and are not listed. The list comes from a sample in which actives are over-represented; it also holds similar structures and randomly drawn compounds. Values without a mark were called inactive. Calls come from the whole dose curve; as a rule, active = well fitted curve in the direction sought with a large enough effect; inconclusive = small, poorly fitted or top-dose-only effect, or effect the other way; inactive = no such curve, though single readings can be large or run the other way.

biological target: Cytochrome P450 2D6 (Homo sapiens) (UniProt P10635); experiment: Cytochrome panel assay with activity outcomes; conditions: recombinant CYP, pro-luciferin dealkylation, luminescence, p450-cyp2d6; series mostly up to 57.1 µM
% is set by controls: 0 for no effect and ±100 for the full control effect.

Sequence of Cytochrome P450 2D6 (Homo sapiens) (P10635 whole entry, looked up): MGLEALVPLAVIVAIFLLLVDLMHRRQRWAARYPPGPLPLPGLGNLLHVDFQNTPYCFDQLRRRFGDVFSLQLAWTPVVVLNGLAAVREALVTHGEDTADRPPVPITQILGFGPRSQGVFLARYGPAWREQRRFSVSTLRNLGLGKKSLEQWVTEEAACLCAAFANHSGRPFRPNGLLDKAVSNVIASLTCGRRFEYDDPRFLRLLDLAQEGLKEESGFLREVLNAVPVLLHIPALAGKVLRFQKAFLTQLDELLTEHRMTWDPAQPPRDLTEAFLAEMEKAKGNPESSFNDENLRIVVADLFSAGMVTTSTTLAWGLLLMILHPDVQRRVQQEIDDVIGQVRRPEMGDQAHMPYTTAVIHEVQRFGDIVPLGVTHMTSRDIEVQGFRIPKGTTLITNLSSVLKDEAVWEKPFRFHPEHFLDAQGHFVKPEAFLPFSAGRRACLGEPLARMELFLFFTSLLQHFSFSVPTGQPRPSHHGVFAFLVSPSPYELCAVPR

Compound | AC50 | activity, negative = inhibition
O=C(O)[C@@H]1C[C@H]1[C@@H](NP(=O)(c1ccccc1)c1ccccc1)c1ccccc1 | inactive | 
Cn1cnc(CCN)c1 | inactive | 
Nc1nc(N)c(N=Nc2ccc([As](=O)(O)O)c(O)c2)c(N)n1 |  | 12.7% [at 11.4 µM]
COc1cc(CNC(=O)CCCC/C=C\C(C)C)ccc1O | inactive | 
NS(=O)(=O)c1ccc(-c2ccc([As](=O)(O)O)cc2)cc1 |  | 16.2% [at 11.4 µM]
COC(=O)N1CCC2(CCN(CC(C)C)CC2)CC1 | 10000 nM (active) | 
C[C@]12N[C@H](Cc3ccccc31)c1ccccc12 | inactive | 
NC[C@H](O)c1cc(O)c(O)cc1F | inactive | 
C[N+]1([O-])[C@@H]2CC(OC(=O)[C@@H](CO)c3ccccc3)C[C@@H]1[C@H]1O[C@H]12 (stereo partly specified) | inactive | 
C[C@]12CC[C@@H]3C(=CCc4cc(O)ccc43)[C@@H]1CCC2=O | inactive | 
CC1=NN(c2ccc(S(=O)(=O)O)cc2C)C(=[OH+])[C@H]1N=Nc1cc(S(=O)(=O)O)ccc1C(=O)O.O.[Cr] |  | -4.46% [at 11.4 µM]
C[C@]1(O)CC[C@H]2[C@@H]3[C@@H](O)CC4=CC(=O)CC[C@@]4(C)[C@H]3CC[C@]21C |  | 10.5% [at 11.4 µM]
CN1CC[C@@]23c4ccccc4N[C@H]1[C@]21CCN(C)[C@@H]3Nc2ccccc21 |  | -7.44% [at 25.6 µM]
C[C@]1(C(=O)O)[C@@H]2CC[C@@H](O2)[C@@]1(C)C(=O)O | inactive | 
NNC(N)=O | inactive | 
CC[N+](CC)(CCCNC1=CC(=O)C(NCCC[N+](CC)(CC)Cc2ccccc2)=CC1=O)Cc1ccccc1 | inactive | 
CCOC(=O)Cn1cc(C(=O)c2ccccc2F)c2ccccc21 | inactive | 
COCCn1c(SCc2nc3sc(C(=O)OC)c(C)c3c(=O)[nH]2)nc2ccccc21 | 10000 nM (active) | 
CC1(C)CCC2=C(O1)c1ccccc1C(=O)C2=O | 15800 nM (active) | 
CCCN1CCC[C@H](c2cccc(O)c2)C1 | inactive | 
COCCCn1c(N)c(C(=O)Nc2sc3c(c2C(=O)OC)CCCC3)c2nc3ccccc3nc21 | inactive | 

Compound | AC50 | activity, negative = inhibition
COC(=O)[C@@]1(Cc2ccc(F)cc2)[C@H]2c3cc(C(=O)N(C)C)[nH]c3C[C@H]2CN1C(=O)c1ccccc1 | inactive | 
COC(=O)C[C@](O)(CCCC(C)(C)O)C(=O)O[C@@H]1C(OC)=C[C@]23CCCN2CCc2cc4c(cc2[C@H]13)OCO4 | inactive | 
c1cc(CCN2CCCCC2)ccn1 |  | -18.4% [at 11.4 µM]
COc1cc2c(c(OC)c1OC)-c1ccc(O)c(=O)cc1[C@H](N)CC2 | inactive | 
Fc1ccccc1CCNCc1cccc(Cl)c1Cl | 79.4 nM (active) | 
COc1ccc(-n2nc(C(F)(F)F)cc2-c2ccc(Cl)cc2)cc1 | inactive | 
O=C(Nc1cccc(F)c1)N1CC2(CCN(C(=O)Oc3ccccc3)CC2)C1 | inactive | 
O=c1[nH]c(=O)n([C@H]2C[C@H](O)[C@H](CO)O2)cc1/C=C\Br | inactive | 
C=C(C)[C@H]1CN[C@H](C(=O)O)[C@@H]1CC(=O)O | inactive | 
O[C@@H]1[C@@H]2c3cc4c(cc3CN3CCC(=C[C@@H]1O)[C@H]23)OCO4 | 3980 nM (active) | 
CN1[C@@H](C[C@@H](O)c2ccccc2)CCC[C@@H]1C[C@H](O)c1ccccc1 | 631 nM (active) | 
CS(=O)c1ccc(-c2nc(-c3ccc(F)cc3)c(-c3ccncc3)[nH]2)cc1 (stereo unspecified) | inactive | 
c1cncc([C@@H]2CCCCN2)c1 | inactive | 
N[C@H](Cc1o[nH]c(=O)c1Cl)C(=O)O | 158 nM (active) | 
O=C(Nc1cccc(C(F)(F)F)c1)c1cccn(Cc2ccc3c(c2)OC(F)(F)O3)c1=O | inactive | 
COc1cc(/C=N/NC(=O)CN2CC(c3ccccc3)CC2=O)ccc1OC(=O)N(C)C (stereo unspecified) | inactive | 
CCCCc1ccc(C(=O)O)nc1 | inactive | 
CCOC(=O)C1Cc2c([nH]c3ccccc23)CN1 (stereo unspecified) | 12600 nM (active) | 
CC(=O)OC1N=C(c2ccccc2)c2cc(Br)ccc2N(C)C1=O (stereo unspecified) | inactive | 
C=C1CC[C@H](O)C/C1=C/C=C1\CCC[C@]2(C)[C@H]1CC[C@H]2[C@@H](C)CCCC(C)C | inactive | 
CN1C2C=C3C(C#N)=C(N)C(C#N)(C#N)[C@H](c4c(F)cccc4F)[C@H]3C1CC2 (stereo partly specified) | inactive | 

Compound | AC50 | activity, negative = inhibition
c1ccc2c(c1)Sc1ccccc1N2C[C@H]1CN2CCC1CC2 | 398 nM (active) | 
CCC1(C)CC(=O)NC(=O)C1 |  | 3.83% [at 25.6 µM]
CC(C)N(CC[C@@](C(N)=O)(c1ccccc1)c1ccccn1)C(C)C | inactive | 
NCCc1c[nH]c2ccc(OC(=O)C(=O)O)cc12 |  | -17.3% [at 11.4 µM]
CN1[C@@H](CC(=O)c2ccccc2)CCC[C@@H]1C[C@@H](O)c1ccccc1 | 79.4 nM (active) | 
NS(=O)(=O)c1cc([C@@]2(O)NC(=O)c3ccccc32)ccc1Cl |  | 4.03% [at 25.6 µM]
COc1cc(-c2ccc(=O)[nH]n2)ccc1OC(F)F |  | -0.446% [at 25.6 µM]
C[C@@H](COc1ccccc1)N(CCCl)Cc1ccccc1 | 1580 nM (active) | 
O=C1CN=C(c2cccs2)c2c(sc3c2CCCC3)N1 | 1000 nM (active) | 
NN=C(N)N | inactive | 
CCOC(=O)N1CCC(NC(=O)CCc2nc(C3=CCN(C)CC3)no2)CC1 | inactive | 
Cc1oc(-c2ccccc2F)nc1CS(=O)CC(=O)N1CCC2(CC1)OCCO2 (stereo unspecified) | inactive | 
CCN(CC)C(=O)N[C@H]1C[C@H]2c3cccc4[nH]cc(c34)C[C@@H]2N(C)C1 | 39.8 nM (active) | 
C[C@H]1CC[C@@]2(NC1)O[C@@H]1C[C@H]3[C@@H]4CC[C@@H]5C[C@@H](O)CC[C@@]5(C)[C@@H]4CC[C@]3(C)[C@@H]1[C@@H]2C | inactive | 
O=c1[nH]cnc2[nH]cc(CN3CCCCC3)c12 |  | 7.9% [at 11.4 µM]
CCC[C@@](C)(COC(N)=O)COC(=O)NC(C)C | inactive | 
CS(=N)(=O)CC[C@H](N)P(=O)(O)O (stereo partly specified) |  | -6.15% [at 11.4 µM]
CC(C)(C)NC[C@H](O)c1cc(Cl)c(N)c(Cl)c1 | inactive | 
C[C@]12CC[C@H]3c4ccc(O)cc4CC[C@@H]3[C@H]1CC[C@@H]2OP(=O)(O)O |  | 11.2% [at 11.4 µM]
